Data from the supplement of paper PMC10849652.
Targets with a hit are over-represented here; the source holds about 7,900 in all. About 0.6% of all pairs of compound and target were hits.

What was measured:
Assay in all cases: log2 fold change, soluble protein after heating vs DMSO (PISA); higher = thermal stabilisation; K562 cells, 10 uM, 30 min; active = over 0.2 and 3.5 SD of the protein, either way, in both replicates (recomputed)
[1] = compound: CS(=O)(=O)c1ccc(-c2cnc(N)c(C(=O)Nc3ccccc3)n2)cc1
In short: (§1)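 K562 cells (2×10^6 cells/mL) were treated with 10 μM compound for 30 min, and aliquots were heated for 3 min over 48°C-58°C. Pooled aliquots were extracted in PBS with 0.5% NP-40 at 4°C, and the supernatant after 21,000xg for 90 min was measured by TMTpro 16plex LC-MS/MS with channel sums equalised. Reported thermal stability, relative to control samples and from duplicates, is a log2 fold change.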

crizotinib = compound: C[C@@H](Oc1cc(-c2cnn(C3CCNCC3)c2)cnc1N)c1c(Cl)ccc(F)c1Cl [crizotinib]
In short: as §1

[2] = compound: C[C@@H]1COCCN1C2=NC(=NC(=C2)C3(CC3)S(=O)(=O)C)C4=C5C=CNC5=CC=C4
In short: as §1

[3] = compound: C[C@H](C1=CC=C(C=C1)C(=O)NC2=C3C=CNC3=NC=C2)N
In short: as §1

duvelisib = compound: C[C@H](Nc1ncnc2nc[nH]c12)c1cc2cccc(Cl)c2c(=O)n1-c1ccccc1 [duvelisib]
In short: as §1

gandotinib = compound: Cc1cc(Nc2cc(CN3CCOCC3)c3nc(C)c(Cc4ccc(Cl)cc4F)n3n2)n[nH]1 [gandotinib]
In short: as §1

tozasertib = compound: Cc1cc(Nc2cc(N3CCN(C)CC3)nc(Sc3ccc(NC(=O)C4CC4)cc3)n2)n[nH]1 [tozasertib]
In short: as §1

[4] = compound: Cc1cc(SCc2sc(-c3ccc(C(F)(F)F)cc3)nc2C)ccc1OCC(=O)O
In short: as §1

doramapimod = compound: Cc1ccc(-n2nc(C(C)(C)C)cc2NC(=O)Nc2ccc(OCCN3CCOCC3)c3ccccc23)cc1 [doramapimod]
In short: as §1

ispinesib = compound: Cc1ccc(C(=O)N(CCCN)[C@@H](c2nc3cc(Cl)ccc3c(=O)n2Cc2ccccc2)C(C)C)cc1 [ispinesib]
In short: as §1

Measured: log2 fold change

TYW1 (UniProt Q9NV66)
inactive: [1] 0.038 | crizotinib 0.143 | [2] 0.032 | [3] 0.053 | duvelisib 0.035 | gandotinib -0.004 | tozasertib 0.037 | [4] 0.021 | doramapimod 0.008 | ispinesib 0.179

TNFAIP8 isoform 4 (UniProt O95379)
inactive: [1] 0.005 | crizotinib 0 | [2] 0.122 | [3] -0.099 | duvelisib 0.019 | gandotinib -0.073 | tozasertib -0.076 | [4] -0.046 | doramapimod -0.016 | ispinesib -0.046

USP3 (UniProt Q9Y6I4)
inactive: [1] 0.065 | crizotinib -0.131 | [2] 0.043 | [3] -0.26 | duvelisib -0.008 | gandotinib -0.246 | tozasertib -0.003 | [4] 0.155 | doramapimod -0.023 | ispinesib -0.04

TUBAL3 (UniProt A6NHL2)
UniProt A6NHL2, sequence (A6NHL2 whole entry, looked up): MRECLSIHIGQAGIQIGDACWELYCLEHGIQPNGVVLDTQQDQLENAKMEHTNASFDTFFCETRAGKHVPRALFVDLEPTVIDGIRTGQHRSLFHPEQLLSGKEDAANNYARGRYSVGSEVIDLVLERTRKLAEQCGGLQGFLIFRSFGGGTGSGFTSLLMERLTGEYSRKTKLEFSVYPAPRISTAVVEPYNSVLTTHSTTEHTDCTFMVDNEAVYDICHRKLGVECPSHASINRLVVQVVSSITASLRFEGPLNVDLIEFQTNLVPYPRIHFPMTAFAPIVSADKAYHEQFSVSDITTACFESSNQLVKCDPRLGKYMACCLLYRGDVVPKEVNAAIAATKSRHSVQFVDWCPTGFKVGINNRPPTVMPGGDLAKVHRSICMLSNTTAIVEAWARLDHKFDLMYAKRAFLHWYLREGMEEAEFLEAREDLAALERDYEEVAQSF
inactive: [1] -0.097 | crizotinib -0.128 | [2] 0.161 | [3] 0.02 | duvelisib 0.009 | gandotinib -0.165 | tozasertib 0 | [4] -0.02 | doramapimod 0.113 | ispinesib -0.108

TMEM87B (UniProt Q96K49)
UniProt Q96K49, sequence (Q96K49 whole entry, looked up): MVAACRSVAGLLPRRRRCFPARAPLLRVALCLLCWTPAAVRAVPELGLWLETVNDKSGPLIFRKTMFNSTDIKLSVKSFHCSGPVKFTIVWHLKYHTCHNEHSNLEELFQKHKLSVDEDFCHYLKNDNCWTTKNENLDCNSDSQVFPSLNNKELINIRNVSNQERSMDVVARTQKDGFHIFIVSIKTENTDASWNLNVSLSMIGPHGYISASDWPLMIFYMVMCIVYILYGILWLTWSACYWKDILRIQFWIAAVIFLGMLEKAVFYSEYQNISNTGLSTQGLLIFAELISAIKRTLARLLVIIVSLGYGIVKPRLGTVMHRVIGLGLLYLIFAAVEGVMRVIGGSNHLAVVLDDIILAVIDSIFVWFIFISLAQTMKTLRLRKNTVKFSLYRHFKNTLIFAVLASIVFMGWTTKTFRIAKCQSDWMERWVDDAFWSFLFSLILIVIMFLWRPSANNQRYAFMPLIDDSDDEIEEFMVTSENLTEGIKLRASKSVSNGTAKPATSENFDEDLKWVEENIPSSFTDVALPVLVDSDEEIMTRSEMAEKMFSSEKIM
inactive: [1] 0.01 | crizotinib -0.323 | [2] -0.063 | [3] -0.033 | duvelisib 0.101 | gandotinib -0.11 | tozasertib 0.07 | [4] 0.071 | doramapimod -0.059
active: ispinesib -0.406

TOMM5 isoform 2 (UniProt Q8N4H5)
inactive: [1] 0.043 | crizotinib 0.139 | [2] 0.124 | [3] -0.053 | duvelisib 0.075 | gandotinib 0.136 | tozasertib -0.008 | [4] -0.023 | doramapimod -0.078 | ispinesib -0.051

TXNRD1 (UniProt Q16881)
inactive: [1] 0.075 | crizotinib -0.043 | [2] 0.079 | [3] -0.053 | duvelisib 0.047 | gandotinib -0.045 | tozasertib -0.036 | [4] -0.007 | doramapimod -0.028 | ispinesib -0.009

UTP4 (UniProt Q969X6)
inactive: [1] -0.013 | crizotinib 0.019 | [2] 0.055 | [3] 0.004 | duvelisib 0.022 | gandotinib 0.004 | tozasertib 0.006 | [4] -0.056 | doramapimod 0.012 | ispinesib 0.066

UCHL5 (UniProt Q9Y5K5)
inactive: [1] 0.023 | crizotinib -0.066 | [2] 0 | [3] -0.005 | duvelisib -0.006 | gandotinib -0.116 | tozasertib 0.036 | [4] 0.064 | doramapimod -0.015 | ispinesib -0.056

TP53BP1 isoform 2 (UniProt Q12888)
inactive: [1] 0.025 | crizotinib 0.076 | [2] -0.001 | [3] 0.018 | duvelisib -0.025 | gandotinib -0.053 | tozasertib 0.205 | [4] 0.066 | doramapimod 0.036 | ispinesib 0.002

TXN2 (UniProt Q99757)
UniProt Q99757, sequence (Q99757 whole entry, looked up): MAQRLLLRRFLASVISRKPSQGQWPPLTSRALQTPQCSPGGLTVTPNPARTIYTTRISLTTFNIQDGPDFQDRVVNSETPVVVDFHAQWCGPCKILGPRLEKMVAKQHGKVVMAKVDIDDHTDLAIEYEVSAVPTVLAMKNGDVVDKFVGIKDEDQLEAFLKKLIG
active: [3] -0.317
inactive: [1] -0.001 | crizotinib 0.128 | [2] -0.047 | duvelisib 0.031 | gandotinib 0.105 | tozasertib 0.009 | [4] -0.026 | doramapimod -0.034 | ispinesib 0.028

TMEM173 (UniProt Q86WV6)
inactive: [1] 0.042 | crizotinib 0.147 | [2] 0.041 | [3] 0.004 | duvelisib 0.017 | gandotinib -0.151 | tozasertib 0.01 | [4] 0.078 | doramapimod 0.023 | ispinesib 0.037

WBP4 (UniProt O75554)
UniProt O75554, sequence (O75554 whole entry, looked up): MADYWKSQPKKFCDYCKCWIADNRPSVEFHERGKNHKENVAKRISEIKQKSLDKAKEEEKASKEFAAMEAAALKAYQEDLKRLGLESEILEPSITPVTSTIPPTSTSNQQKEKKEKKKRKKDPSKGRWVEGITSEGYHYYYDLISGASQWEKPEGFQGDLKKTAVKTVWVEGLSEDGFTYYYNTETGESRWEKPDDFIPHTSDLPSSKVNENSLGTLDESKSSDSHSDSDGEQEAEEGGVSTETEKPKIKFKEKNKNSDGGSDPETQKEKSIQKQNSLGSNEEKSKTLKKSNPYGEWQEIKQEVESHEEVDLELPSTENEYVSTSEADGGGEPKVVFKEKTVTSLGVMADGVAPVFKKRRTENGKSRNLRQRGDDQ
inactive: [1] -0.032 | crizotinib 0.059 | [2] 0.004 | [3] -0.015 | duvelisib 0.011 | gandotinib -0.022 | tozasertib -0.016 | [4] 0.01 | doramapimod 0.018 | ispinesib -0.044

TXNL1 (UniProt O43396)
inactive: [1] 0.027 | crizotinib 0.067 | [2] -0.01 | [3] -0.028 | duvelisib 0.013 | gandotinib -0.076 | tozasertib 0.038 | [4] 0.068 | doramapimod -0.049 | ispinesib 0.07

WARS2 (UniProt Q9UGM6)
inactive: [1] -0.062 | crizotinib 0.09 | [2] 0.065 | [3] 0.027 | duvelisib 0.079 | gandotinib 0.006 | tozasertib -0.001 | [4] 0.04 | doramapimod 0.017 | ispinesib -0.085

TMEM184C (UniProt Q9NVA4)
active: ispinesib -0.365
inactive: [1] 0.117 | crizotinib -0.267 | [2] 0.019 | [3] -0.049 | duvelisib -0.046 | gandotinib -0.038 | tozasertib 0.046 | [4] 0.036 | doramapimod 0.019

VPS37A (UniProt Q8NEZ2)
inactive: [1] 0.035 | crizotinib -0.146 | [2] 0.092 | [3] -0.084 | duvelisib 0.044 | gandotinib -0.292 | tozasertib 0.057 | [4] 0.206 | doramapimod -0.017 | ispinesib 0

USP14 (UniProt P54578)
UniProt P54578, sequence (P54578 whole entry, looked up): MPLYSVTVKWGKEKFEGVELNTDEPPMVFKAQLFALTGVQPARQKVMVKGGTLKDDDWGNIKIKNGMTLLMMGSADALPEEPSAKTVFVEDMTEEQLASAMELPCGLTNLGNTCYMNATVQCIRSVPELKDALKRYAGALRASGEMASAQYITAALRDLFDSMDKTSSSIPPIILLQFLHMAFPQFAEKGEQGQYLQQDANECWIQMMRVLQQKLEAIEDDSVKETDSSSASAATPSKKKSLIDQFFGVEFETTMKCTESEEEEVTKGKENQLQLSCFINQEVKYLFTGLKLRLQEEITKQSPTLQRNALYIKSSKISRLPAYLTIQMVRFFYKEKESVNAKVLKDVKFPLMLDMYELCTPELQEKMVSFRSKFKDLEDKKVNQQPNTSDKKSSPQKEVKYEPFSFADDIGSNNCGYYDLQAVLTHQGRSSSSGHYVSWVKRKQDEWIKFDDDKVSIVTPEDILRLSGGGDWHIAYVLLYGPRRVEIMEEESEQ
inactive: [1] 0.006 | crizotinib -0.023 | [2] 0.082 | [3] -0.037 | duvelisib 0.067 | gandotinib -0.078 | tozasertib -0.002 | [4] 0.076 | doramapimod 0.002 | ispinesib 0.017

UBAP2L isoform 5 (UniProt Q14157)
UniProt Q14157, sequence (Q14157 whole entry, looked up): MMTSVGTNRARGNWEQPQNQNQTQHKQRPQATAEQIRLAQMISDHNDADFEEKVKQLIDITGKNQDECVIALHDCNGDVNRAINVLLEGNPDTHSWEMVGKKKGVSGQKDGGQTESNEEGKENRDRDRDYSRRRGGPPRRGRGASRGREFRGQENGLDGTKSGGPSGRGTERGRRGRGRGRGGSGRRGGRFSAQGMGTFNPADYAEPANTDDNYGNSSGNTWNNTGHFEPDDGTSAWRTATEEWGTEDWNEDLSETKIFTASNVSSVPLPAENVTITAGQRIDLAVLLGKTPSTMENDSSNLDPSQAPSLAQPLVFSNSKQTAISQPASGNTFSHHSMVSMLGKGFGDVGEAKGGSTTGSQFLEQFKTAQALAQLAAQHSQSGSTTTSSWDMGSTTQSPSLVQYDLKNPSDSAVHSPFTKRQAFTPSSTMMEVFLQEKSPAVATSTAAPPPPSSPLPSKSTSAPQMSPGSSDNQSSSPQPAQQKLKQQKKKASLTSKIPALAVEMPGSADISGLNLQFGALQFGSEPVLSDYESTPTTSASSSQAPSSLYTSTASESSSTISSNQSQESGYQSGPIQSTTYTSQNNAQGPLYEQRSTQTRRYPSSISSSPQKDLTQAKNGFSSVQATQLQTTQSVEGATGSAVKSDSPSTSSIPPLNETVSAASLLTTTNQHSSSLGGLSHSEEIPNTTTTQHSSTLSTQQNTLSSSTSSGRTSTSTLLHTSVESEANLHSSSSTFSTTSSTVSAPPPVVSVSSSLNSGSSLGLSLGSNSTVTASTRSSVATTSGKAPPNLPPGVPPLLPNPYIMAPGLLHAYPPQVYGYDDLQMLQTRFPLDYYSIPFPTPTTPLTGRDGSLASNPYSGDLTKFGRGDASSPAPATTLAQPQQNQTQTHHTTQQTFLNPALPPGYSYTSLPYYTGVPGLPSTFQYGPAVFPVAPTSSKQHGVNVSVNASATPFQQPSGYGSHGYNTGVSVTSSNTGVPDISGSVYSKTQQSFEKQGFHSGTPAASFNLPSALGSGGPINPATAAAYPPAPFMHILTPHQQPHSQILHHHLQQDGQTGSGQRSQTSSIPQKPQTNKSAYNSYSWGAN
inactive: [1] -0.028 | crizotinib 0.051 | [2] -0.07 | [3] -0.007 | duvelisib 0.035 | gandotinib 0.007 | tozasertib -0.013 | [4] 0.016 | doramapimod -0.038 | ispinesib 0.026

TNFRSF8 (UniProt P28908)
UniProt P28908, sequence (P28908 whole entry, looked up): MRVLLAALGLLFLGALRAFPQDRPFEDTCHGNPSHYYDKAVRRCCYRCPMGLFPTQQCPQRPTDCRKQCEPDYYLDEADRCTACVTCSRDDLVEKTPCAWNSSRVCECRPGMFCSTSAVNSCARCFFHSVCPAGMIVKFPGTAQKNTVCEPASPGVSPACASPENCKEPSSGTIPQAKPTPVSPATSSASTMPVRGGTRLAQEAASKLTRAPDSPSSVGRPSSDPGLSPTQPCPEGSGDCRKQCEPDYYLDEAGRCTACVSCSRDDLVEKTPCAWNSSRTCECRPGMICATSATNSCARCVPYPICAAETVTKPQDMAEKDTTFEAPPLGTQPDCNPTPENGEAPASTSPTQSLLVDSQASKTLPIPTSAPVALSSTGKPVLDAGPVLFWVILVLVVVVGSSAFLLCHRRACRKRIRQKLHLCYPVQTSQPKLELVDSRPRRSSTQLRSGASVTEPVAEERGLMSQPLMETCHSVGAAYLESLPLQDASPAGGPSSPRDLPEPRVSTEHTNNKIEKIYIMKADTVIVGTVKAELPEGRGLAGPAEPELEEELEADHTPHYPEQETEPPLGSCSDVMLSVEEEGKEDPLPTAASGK
inactive: [1] 0.051 | crizotinib 0.15 | [2] 0.009 | [3] -0.073 | duvelisib 0.027 | gandotinib 0.012 | tozasertib -0.05 | [4] -0.063 | doramapimod -0.011 | ispinesib 0.029

TRIQK (UniProt Q629K1)
inactive: [1] 0.003 | crizotinib 0.024 | [2] 0.072 | [3] 0.017 | duvelisib 0.073 | tozasertib -0.003 | [4] -0.006 | doramapimod 0.008 | ispinesib 0.182

TRAPPC6B (UniProt Q86SZ2)
inactive: [1] -0.008 | crizotinib 0.024 | [2] 0.111 | [3] -0.069 | duvelisib 0.044 | gandotinib -0.045 | tozasertib 0.014 | [4] -0.014 | doramapimod 0.025 | ispinesib 0.014

TMEM128 (UniProt Q5BJH2)
UniProt Q5BJH2, sequence (Q5BJH2 whole entry, looked up): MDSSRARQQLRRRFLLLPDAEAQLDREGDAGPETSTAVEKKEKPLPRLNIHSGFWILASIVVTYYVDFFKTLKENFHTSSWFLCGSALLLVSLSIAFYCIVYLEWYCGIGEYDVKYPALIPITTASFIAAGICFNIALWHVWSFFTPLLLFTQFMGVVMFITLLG
inactive: [1] 0.001 | crizotinib 0.234 | [2] -0.062 | [3] 0.025 | duvelisib -0.009 | tozasertib 0.06 | [4] 0.016 | doramapimod -0.138 | ispinesib 0.021

TOE1 (UniProt Q96GM8)
inactive: [1] 0.013 | crizotinib 0 | [2] -0.221 | [3] 0.211 | duvelisib -0.01 | gandotinib 0.219 | tozasertib 0.041 | [4] 0.066 | doramapimod 0.065 | ispinesib -0.021

WASHC3 (UniProt Q9Y3C0)
inactive: [1] -0.014 | [2] 0.096 | [3] -0.039 | duvelisib 0.012 | gandotinib -0.041 | tozasertib 0.021 | [4] 0.014 | doramapimod 0.048
active: crizotinib -0.274 | ispinesib -0.4

XRCC6 (UniProt P12956)
UniProt P12956, sequence (P12956 whole entry, looked up): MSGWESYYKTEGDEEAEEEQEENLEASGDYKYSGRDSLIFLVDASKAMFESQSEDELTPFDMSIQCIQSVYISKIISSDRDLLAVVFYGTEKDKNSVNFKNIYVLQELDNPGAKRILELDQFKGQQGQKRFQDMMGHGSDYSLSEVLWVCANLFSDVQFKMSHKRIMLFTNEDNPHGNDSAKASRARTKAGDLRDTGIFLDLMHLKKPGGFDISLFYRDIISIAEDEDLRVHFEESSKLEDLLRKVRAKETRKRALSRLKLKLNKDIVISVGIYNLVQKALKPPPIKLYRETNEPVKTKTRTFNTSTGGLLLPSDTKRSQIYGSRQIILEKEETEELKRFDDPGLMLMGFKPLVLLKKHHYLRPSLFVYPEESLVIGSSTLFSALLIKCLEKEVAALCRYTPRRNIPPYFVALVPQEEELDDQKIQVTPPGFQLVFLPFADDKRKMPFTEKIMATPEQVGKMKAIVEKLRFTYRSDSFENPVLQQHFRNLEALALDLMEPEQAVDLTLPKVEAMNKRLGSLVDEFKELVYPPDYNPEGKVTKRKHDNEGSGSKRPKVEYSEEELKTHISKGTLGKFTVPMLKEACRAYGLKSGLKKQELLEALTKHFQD
inactive: [1] 0.013 | crizotinib -0.064 | [2] 0.088 | [3] -0.042 | duvelisib 0.016 | gandotinib -0.149 | tozasertib 0.075 | [4] 0.091 | doramapimod -0.05 | ispinesib -0.039

VPS39 (UniProt Q96JC1)
inactive: [1] -0.037 | [2] 0.026 | [3] 0.021 | duvelisib 0.011 | gandotinib -0.126 | tozasertib -0.033 | [4] 0.025 | doramapimod 0.008 | ispinesib -0.187
active: crizotinib -0.239

UFM1 (UniProt P61960)
inactive: [1] 0.021 | crizotinib 0.004 | [2] 0.178 | [3] -0.062 | duvelisib 0.146 | tozasertib -0.056 | [4] -0.043 | doramapimod -0.037 | ispinesib 0.158

TMEM189-UBE2V1 (UniProt I3L0A0)
inactive: [1] 0.063 | crizotinib 0.022 | [2] 0.051 | [3] 0.051 | duvelisib 0.042 | gandotinib 0.007 | tozasertib -0.009 | [4] -0.034 | doramapimod 0.021 | ispinesib 0.071

WASH2P (UniProt Q6VEQ5)
UniProt Q6VEQ5, sequence (Q6VEQ5 whole entry, looked up): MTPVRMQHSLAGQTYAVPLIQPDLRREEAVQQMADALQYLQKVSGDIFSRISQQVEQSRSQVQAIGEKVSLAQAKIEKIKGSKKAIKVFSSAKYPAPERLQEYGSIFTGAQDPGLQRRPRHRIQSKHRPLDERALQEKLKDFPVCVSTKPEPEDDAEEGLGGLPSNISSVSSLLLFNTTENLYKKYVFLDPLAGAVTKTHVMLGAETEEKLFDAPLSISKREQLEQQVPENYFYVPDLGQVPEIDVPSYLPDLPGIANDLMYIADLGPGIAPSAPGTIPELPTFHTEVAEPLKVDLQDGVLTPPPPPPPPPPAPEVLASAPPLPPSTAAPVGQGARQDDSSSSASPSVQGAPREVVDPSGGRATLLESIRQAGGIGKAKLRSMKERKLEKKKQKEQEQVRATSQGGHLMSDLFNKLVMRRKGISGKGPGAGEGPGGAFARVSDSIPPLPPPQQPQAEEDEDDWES
inactive: [1] -0.002 | [2] -0.017 | [3] 0.021 | duvelisib -0.02 | gandotinib -0.03 | tozasertib -0.071 | [4] -0.038 | doramapimod 0.041
active: crizotinib -0.321 | ispinesib -0.358

TSFM (UniProt P43897)
active: ispinesib 0.398
inactive: [1] -0.083 | crizotinib 0.171 | [2] 0.152 | [3] -0.104 | duvelisib 0.044 | gandotinib -0.083 | tozasertib -0.033 | [4] 0.095 | doramapimod -0.095
